# Publication PMC11006913
# Where a chain is given by its changes, count along the chain named.
# Tests used:
# Assay in all cases: PBM; 200 nM protein, PBS
# Settings in all cases: dsDNA, one strand shown
# [1] = biological target: HOXB9 (Homo sapiens, UniProt P17482 171-250, T197M)
# [2] = biological target: PRRX1 (Homo sapiens, UniProt P54821 80-166, F113S)
# [3] = biological target: HOXB6 (Homo sapiens, UniProt P17509 132-218, K202E)
# [4] = biological target: ALX3 (Homo sapiens, UniProt O95076 139-225, N203Q)
# [5] = biological target: T1, PAX4 (Homo sapiens, UniProt O43316 9-242, F177V)
# T1 sequence: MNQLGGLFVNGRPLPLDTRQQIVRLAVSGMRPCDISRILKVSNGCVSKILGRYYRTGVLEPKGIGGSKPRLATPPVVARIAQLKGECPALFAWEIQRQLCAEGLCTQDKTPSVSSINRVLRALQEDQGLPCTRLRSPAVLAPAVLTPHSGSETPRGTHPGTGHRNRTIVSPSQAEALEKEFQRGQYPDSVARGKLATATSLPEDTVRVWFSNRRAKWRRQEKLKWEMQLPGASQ
# [6] = biological target: ALX3 (Homo sapiens, UniProt O95076 139-225)
# [7] = biological target: ALX3 (Homo sapiens, UniProt O95076 139-225, L168Q)
# [8] = biological target: ALX3 (Homo sapiens, UniProt O95076 139-225, L168V)
# [9] = biological target: ALX3 (Homo sapiens, UniProt O95076 139-225, N203S)
# [10] = biological target: HOXC10 (Homo sapiens, UniProt Q9NYD6 254-340)
# [11] = biological target: HOXB9 (Homo sapiens, UniProt P17482 171-250)
# [12] = biological target: HOXC10 (Homo sapiens, UniProt Q9NYD6 254-340, K271E)
# [13] = biological target: VAX1 (Homo sapiens, UniProt Q5SQQ9 86-172)
# [14] = biological target: HOXB9 (Homo sapiens, UniProt P17482 171-250, R186Q)
# [15] = biological target: VAX1 (Homo sapiens, UniProt Q5SQQ9 86-172, T142I)
# [16] = biological target: VAX1 (Homo sapiens, UniProt Q5SQQ9 86-172, K157R)
# [17] = biological target: MSX2 (Homo sapiens, UniProt P35548 130-214, R199I)
# [18] = biological target: MSX2 (Homo sapiens, UniProt P35548 130-214)
# [19] = biological target: MSX2 (Homo sapiens, UniProt P35548 130-214, F161Y)
# [20] = biological target: T2, PAX4 (Homo sapiens, UniProt O43316 9-242, R200K)
# T2 sequence: T1 sequence with V169F, R192K
# [21] = biological target: T3, PAX4 (Homo sapiens, UniProt O43316 9-242)
# T3 sequence: T1 sequence with V169F
# [22] = biological target: T4, PAX4 (Homo sapiens, UniProt O43316 9-242, R200Q)
# T4 sequence: T1 sequence with V169F, R192Q
# [23] = biological target: T5, PAX4 (Homo sapiens, UniProt O43316 9-242, F177Y)
# T5 sequence: T1 sequence with V169Y
# [24] = biological target: PROP1 (Homo sapiens, UniProt O75360 56-141)
# [25] = biological target: PROP1 (Homo sapiens, UniProt O75360 56-141, R99H)
# [26] = biological target: PROP1 (Homo sapiens, UniProt O75360 56-141, F88S)
# [27] = biological target: T6, PAX4 (Homo sapiens, UniProt O43316 9-242, R227W)
# T6 sequence: T1 sequence with V169F, R219W
# [28] = biological target: HOXC9 (Homo sapiens, UniProt P31274 178-260, K195R)
# [29] = biological target: HOXC9 (Homo sapiens, UniProt P31274 178-260)
# [30] = biological target: HOXC9 (Homo sapiens, UniProt P31274 178-260, R193K)
# [31] = biological target: HOXC9 (Homo sapiens, UniProt P31274 178-260, R222W)
# [32] = biological target: ALX4 (Homo sapiens, UniProt Q9H161 200-286)
# [33] = biological target: ALX4 (Homo sapiens, UniProt Q9H161 200-286, Q225E)
# [34] = biological target: ALX1 (Homo sapiens, UniProt Q15699 118-204, L144V)
# [35] = biological target: HESX1 (Homo sapiens, UniProt Q9UBX0 95-180, F115L)
# [36] = biological target: PRRX1 (Homo sapiens, UniProt P54821 80-166)
# Chain of PRRX1 (Homo sapiens, UniProt P54821 80-166) (P54821 80-166): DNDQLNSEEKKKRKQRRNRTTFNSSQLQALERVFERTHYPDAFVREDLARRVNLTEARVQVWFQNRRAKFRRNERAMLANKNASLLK
# Chain of HOXB6 (P17509 132-218 K202E): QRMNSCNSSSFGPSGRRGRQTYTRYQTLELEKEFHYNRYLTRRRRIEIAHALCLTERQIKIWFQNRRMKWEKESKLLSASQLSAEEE
# Chain of HOXC10 (Homo sapiens, UniProt Q9NYD6 254-340, K271E) (Q9NYD6 254-340 K271E): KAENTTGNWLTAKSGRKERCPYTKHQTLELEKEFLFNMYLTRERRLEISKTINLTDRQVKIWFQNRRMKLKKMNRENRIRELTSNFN
# Chain of HOXC10 (Homo sapiens, UniProt Q9NYD6 254-340) (Q9NYD6 254-340): as the sequence (Q9NYD6 254-340 K271E) above, with E18K counted along it
# Chain of ALX3 (Homo sapiens, UniProt O95076 139-225, N203S) (O95076 139-225 N203S): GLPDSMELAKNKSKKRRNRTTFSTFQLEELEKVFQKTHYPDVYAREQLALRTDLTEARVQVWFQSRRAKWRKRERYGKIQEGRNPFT
# Chain of ALX3 (Homo sapiens, UniProt O95076 139-225) (O95076 139-225): as the sequence (O95076 139-225 N203S) above, with S65N counted along it
# Chain of HOXB9 (Homo sapiens, UniProt P17482 171-250, R186Q) (P17482 171-250 R186Q): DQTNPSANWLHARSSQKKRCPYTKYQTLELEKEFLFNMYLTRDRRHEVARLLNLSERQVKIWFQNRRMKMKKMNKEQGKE
# Chain of ALX3 (Homo sapiens, UniProt O95076 139-225, L168V) (O95076 139-225 L168V): as the sequence (O95076 139-225 N203S) above, with L30V, S65N counted along it
# Chain of HOXB9 (Homo sapiens, UniProt P17482 171-250) (P17482 171-250): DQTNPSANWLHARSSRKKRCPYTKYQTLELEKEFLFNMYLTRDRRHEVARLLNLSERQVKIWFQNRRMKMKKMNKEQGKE
# Chain of HOXB9 (Homo sapiens, UniProt P17482 171-250, T197M) (P17482 171-250 T197M): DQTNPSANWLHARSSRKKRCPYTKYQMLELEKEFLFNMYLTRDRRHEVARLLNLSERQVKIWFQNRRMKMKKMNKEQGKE
# Chain of ALX3 (Homo sapiens, UniProt O95076 139-225, N203Q) (O95076 139-225 N203Q): as the sequence (O95076 139-225 N203S) above, with S65Q counted along it
# Chain of ALX3 (Homo sapiens, UniProt O95076 139-225, L168Q) (O95076 139-225 L168Q): as the sequence (O95076 139-225 N203S) above, with L30Q, S65N counted along it
# Chain of MSX2 (Homo sapiens, UniProt P35548 130-214, F161Y) (P35548 130-214 F161Y): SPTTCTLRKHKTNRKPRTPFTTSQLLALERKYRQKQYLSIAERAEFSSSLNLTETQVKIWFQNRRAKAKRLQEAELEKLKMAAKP
# Chain of MSX2 (Homo sapiens, UniProt P35548 130-214, R199I) (P35548 130-214 R199I): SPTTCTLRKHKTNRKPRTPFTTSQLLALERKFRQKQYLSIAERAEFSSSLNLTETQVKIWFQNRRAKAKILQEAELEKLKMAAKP
# Chain of MSX2 (Homo sapiens, UniProt P35548 130-214) (P35548 130-214): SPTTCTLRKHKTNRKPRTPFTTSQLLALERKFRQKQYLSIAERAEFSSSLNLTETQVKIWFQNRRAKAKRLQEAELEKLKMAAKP
# Chain of PRRX1 (Homo sapiens, UniProt P54821 80-166, F113S) (P54821 80-166 F113S): as the sequence (P54821 80-166) above, with F34S counted along it
# Chain of HOXC9 (Homo sapiens, UniProt P31274 178-260, R222W) (P31274 178-260 R222W): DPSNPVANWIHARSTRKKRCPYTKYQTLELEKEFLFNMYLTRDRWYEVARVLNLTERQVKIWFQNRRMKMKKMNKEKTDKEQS
# Chain of ALX1 (Q15699 118-204 L144V): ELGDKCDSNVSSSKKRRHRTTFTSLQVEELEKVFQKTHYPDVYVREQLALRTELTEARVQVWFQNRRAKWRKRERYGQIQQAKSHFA
# Chain of HESX1 (Q9UBX0 95-180 F115L): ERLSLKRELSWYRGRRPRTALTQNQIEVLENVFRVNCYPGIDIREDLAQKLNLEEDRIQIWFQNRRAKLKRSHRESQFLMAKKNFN
# Chain of VAX1 (Homo sapiens, UniProt Q5SQQ9 86-172) (Q5SQQ9 86-172): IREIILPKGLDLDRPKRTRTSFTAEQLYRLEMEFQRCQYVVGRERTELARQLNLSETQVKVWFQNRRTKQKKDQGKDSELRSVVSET
# Chain of ALX4 (Homo sapiens, UniProt Q9H161 200-286) (Q9H161 200-286): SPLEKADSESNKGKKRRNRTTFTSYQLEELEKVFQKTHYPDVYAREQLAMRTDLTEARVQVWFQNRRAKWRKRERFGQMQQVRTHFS
# Chain of PROP1 (Homo sapiens, UniProt O75360 56-141) (O75360 56-141): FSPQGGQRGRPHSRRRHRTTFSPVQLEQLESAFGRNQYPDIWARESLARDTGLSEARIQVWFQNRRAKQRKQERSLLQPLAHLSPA
# Chain of HOXC9 (Homo sapiens, UniProt P31274 178-260, K195R) (P31274 178-260 K195R): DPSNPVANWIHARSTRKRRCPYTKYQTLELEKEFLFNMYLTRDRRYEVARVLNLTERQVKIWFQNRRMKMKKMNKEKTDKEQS
# Chain of VAX1 (Homo sapiens, UniProt Q5SQQ9 86-172, K157R) (Q5SQQ9 86-172 K157R): as the sequence (Q5SQQ9 86-172) above, with K72R counted along it
# Chain of PROP1 (Homo sapiens, UniProt O75360 56-141, F88S) (O75360 56-141 F88S): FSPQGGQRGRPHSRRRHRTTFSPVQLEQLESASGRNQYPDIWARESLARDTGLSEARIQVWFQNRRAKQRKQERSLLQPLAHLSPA
# Chain of VAX1 (Homo sapiens, UniProt Q5SQQ9 86-172, T142I) (Q5SQQ9 86-172 T142I): as the sequence (Q5SQQ9 86-172) above, with T57I counted along it
# Chain of HOXC9 (Homo sapiens, UniProt P31274 178-260) (P31274 178-260): as the sequence (P31274 178-260 R222W) above, with W45R counted along it
# Chain of ALX4 (Homo sapiens, UniProt Q9H161 200-286, Q225E) (Q9H161 200-286 Q225E): as the sequence (Q9H161 200-286) above, with Q26E counted along it
# Chain of PROP1 (Homo sapiens, UniProt O75360 56-141, R99H) (O75360 56-141 R99H): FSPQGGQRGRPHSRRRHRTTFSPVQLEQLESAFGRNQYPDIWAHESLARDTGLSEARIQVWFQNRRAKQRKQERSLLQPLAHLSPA
# Chain of HOXC9 (Homo sapiens, UniProt P31274 178-260, R193K) (P31274 178-260 R193K): as the sequence (P31274 178-260 R222W) above, with R16K, W45R counted along it
sequence,measurement,setting,value
AATTATAT,binding signal,[1],"9.99 upbm affinity estimate (log intensity, higher = more binding, comparable within an allelic series)"
same,binding signal,[2],"11.1 upbm affinity estimate (log intensity, higher = more binding, comparable within an allelic series)"
same,binding signal,[3],"9.99 upbm affinity estimate (log intensity, higher = more binding, comparable within an allelic series)"
AATATAAT,binding signal,[1],"9.96 upbm affinity estimate (log intensity, higher = more binding, comparable within an allelic series)"
same,binding signal,[3],"10 upbm affinity estimate (log intensity, higher = more binding, comparable within an allelic series)"
same,binding signal,[4],"8.52 upbm affinity estimate (log intensity, higher = more binding, comparable within an allelic series)"
same,binding signal,[5],"10.7 upbm affinity estimate (log intensity, higher = more binding, comparable within an allelic series)"
same,binding signal,[6],"11.4 upbm affinity estimate (log intensity, higher = more binding, comparable within an allelic series)"
same,binding signal,[7],"9.35 upbm affinity estimate (log intensity, higher = more binding, comparable within an allelic series)"
same,binding signal,[8],"9.24 upbm affinity estimate (log intensity, higher = more binding, comparable within an allelic series)"
same,binding signal,[9],"8.65 upbm affinity estimate (log intensity, higher = more binding, comparable within an allelic series)"
CTGCTCCC,binding signal,[1],"8.68 upbm affinity estimate (log intensity, higher = more binding, comparable within an allelic series)"
same,binding signal,[10],"10.1 upbm affinity estimate (log intensity, higher = more binding, comparable within an allelic series)"
same,binding signal,[11],"8.67 upbm affinity estimate (log intensity, higher = more binding, comparable within an allelic series)"
same,binding signal,[12],"10.1 upbm affinity estimate (log intensity, higher = more binding, comparable within an allelic series)"
same,binding signal,[13],"7.16 upbm affinity estimate (log intensity, higher = more binding, comparable within an allelic series)"
same,binding signal,[14],"8.65 upbm affinity estimate (log intensity, higher = more binding, comparable within an allelic series)"
same,binding signal,[15],"7.2 upbm affinity estimate (log intensity, higher = more binding, comparable within an allelic series)"
same,binding signal,[16],"7.01 upbm affinity estimate (log intensity, higher = more binding, comparable within an allelic series)"
CTCACGGC,binding signal,[1],"8.44 upbm affinity estimate (log intensity, higher = more binding, comparable within an allelic series)"
same,binding signal,[10],"10 upbm affinity estimate (log intensity, higher = more binding, comparable within an allelic series)"
same,binding signal,[11],"8.41 upbm affinity estimate (log intensity, higher = more binding, comparable within an allelic series)"
same,binding signal,[17],"9.58 upbm affinity estimate (log intensity, higher = more binding, comparable within an allelic series)"
same,binding signal,[4],"7.72 upbm affinity estimate (log intensity, higher = more binding, comparable within an allelic series)"
same,binding signal,[12],"10 upbm affinity estimate (log intensity, higher = more binding, comparable within an allelic series)"
same,binding signal,[18],"9.43 upbm affinity estimate (log intensity, higher = more binding, comparable within an allelic series)"
same,binding signal,[6],"7.47 upbm affinity estimate (log intensity, higher = more binding, comparable within an allelic series)"
same,binding signal,[7],"7.78 upbm affinity estimate (log intensity, higher = more binding, comparable within an allelic series)"
same,binding signal,[14],"8.46 upbm affinity estimate (log intensity, higher = more binding, comparable within an allelic series)"
same,binding signal,[8],"7.81 upbm affinity estimate (log intensity, higher = more binding, comparable within an allelic series)"
same,binding signal,[19],"9.43 upbm affinity estimate (log intensity, higher = more binding, comparable within an allelic series)"
same,binding signal,[9],"7.72 upbm affinity estimate (log intensity, higher = more binding, comparable within an allelic series)"
GCTCTCCC,binding signal,[1],"8.34 upbm affinity estimate (log intensity, higher = more binding, comparable within an allelic series)"
same,binding signal,[20],"9.21 upbm affinity estimate (log intensity, higher = more binding, comparable within an allelic series)"
same,binding signal,[21],"9.22 upbm affinity estimate (log intensity, higher = more binding, comparable within an allelic series)"
same,binding signal,[11],"8.35 upbm affinity estimate (log intensity, higher = more binding, comparable within an allelic series)"
same,binding signal,[17],"9.54 upbm affinity estimate (log intensity, higher = more binding, comparable within an allelic series)"
same,binding signal,[22],"9.3 upbm affinity estimate (log intensity, higher = more binding, comparable within an allelic series)"
same,binding signal,[5],"9.23 upbm affinity estimate (log intensity, higher = more binding, comparable within an allelic series)"
same,binding signal,[18],"9.45 upbm affinity estimate (log intensity, higher = more binding, comparable within an allelic series)"
same,binding signal,[23],"9.16 upbm affinity estimate (log intensity, higher = more binding, comparable within an allelic series)"
same,binding signal,[24],"6.88 upbm affinity estimate (log intensity, higher = more binding, comparable within an allelic series)"
same,binding signal,[25],"6.87 upbm affinity estimate (log intensity, higher = more binding, comparable within an allelic series)"
same,binding signal,[14],"8.35 upbm affinity estimate (log intensity, higher = more binding, comparable within an allelic series)"
same,binding signal,[26],"6.53 upbm affinity estimate (log intensity, higher = more binding, comparable within an allelic series)"
same,binding signal,[19],"9.57 upbm affinity estimate (log intensity, higher = more binding, comparable within an allelic series)"
same,binding signal,[27],"9.27 upbm affinity estimate (log intensity, higher = more binding, comparable within an allelic series)"
GAGTCTCC,binding signal,[1],"8.54 upbm affinity estimate (log intensity, higher = more binding, comparable within an allelic series)"
same,binding signal,[10],"10 upbm affinity estimate (log intensity, higher = more binding, comparable within an allelic series)"
same,binding signal,[11],"8.49 upbm affinity estimate (log intensity, higher = more binding, comparable within an allelic series)"
same,binding signal,[12],"9.99 upbm affinity estimate (log intensity, higher = more binding, comparable within an allelic series)"
same,binding signal,[14],"8.45 upbm affinity estimate (log intensity, higher = more binding, comparable within an allelic series)"
ACATTAAA,binding signal,[1],"9.92 upbm affinity estimate (log intensity, higher = more binding, comparable within an allelic series)"
same,binding signal,[28],"12.6 upbm affinity estimate (log intensity, higher = more binding, comparable within an allelic series)"
same,binding signal,[11],"12 upbm affinity estimate (log intensity, higher = more binding, comparable within an allelic series)"
same,binding signal,[29],"12.6 upbm affinity estimate (log intensity, higher = more binding, comparable within an allelic series)"
same,binding signal,[30],"12.6 upbm affinity estimate (log intensity, higher = more binding, comparable within an allelic series)"
same,binding signal,[12],"11.8 upbm affinity estimate (log intensity, higher = more binding, comparable within an allelic series)"
same,binding signal,[14],"11.7 upbm affinity estimate (log intensity, higher = more binding, comparable within an allelic series)"
same,binding signal,[31],"11 upbm affinity estimate (log intensity, higher = more binding, comparable within an allelic series)"
ATAAATTA,binding signal,[1],"9.96 upbm affinity estimate (log intensity, higher = more binding, comparable within an allelic series)"
same,binding signal,[32],"13.6 upbm affinity estimate (log intensity, higher = more binding, comparable within an allelic series)"
same,binding signal,[20],"11.7 upbm affinity estimate (log intensity, higher = more binding, comparable within an allelic series)"
same,binding signal,[2],"11.2 upbm affinity estimate (log intensity, higher = more binding, comparable within an allelic series)"
same,binding signal,[21],"12.2 upbm affinity estimate (log intensity, higher = more binding, comparable within an allelic series)"
same,binding signal,[3],"10 upbm affinity estimate (log intensity, higher = more binding, comparable within an allelic series)"
same,binding signal,[33],"12.6 upbm affinity estimate (log intensity, higher = more binding, comparable within an allelic series)"
same,binding signal,[34],"11.4 upbm affinity estimate (log intensity, higher = more binding, comparable within an allelic series)"
same,binding signal,[4],"8.61 upbm affinity estimate (log intensity, higher = more binding, comparable within an allelic series)"
same,binding signal,[22],"11.8 upbm affinity estimate (log intensity, higher = more binding, comparable within an allelic series)"
same,binding signal,[5],"10.7 upbm affinity estimate (log intensity, higher = more binding, comparable within an allelic series)"
same,binding signal,[6],"12.3 upbm affinity estimate (log intensity, higher = more binding, comparable within an allelic series)"
same,binding signal,[23],"11 upbm affinity estimate (log intensity, higher = more binding, comparable within an allelic series)"
same,binding signal,[7],"10.2 upbm affinity estimate (log intensity, higher = more binding, comparable within an allelic series)"
same,binding signal,[31],"11 upbm affinity estimate (log intensity, higher = more binding, comparable within an allelic series)"
same,binding signal,[8],"9.72 upbm affinity estimate (log intensity, higher = more binding, comparable within an allelic series)"
same,binding signal,[35],"7.82 upbm affinity estimate (log intensity, higher = more binding, comparable within an allelic series)"
same,binding signal,[27],"11 upbm affinity estimate (log intensity, higher = more binding, comparable within an allelic series)"
same,binding signal,[9],"8.71 upbm affinity estimate (log intensity, higher = more binding, comparable within an allelic series)"
same,binding signal,[36],"13.3 upbm affinity estimate (log intensity, higher = more binding, comparable within an allelic series)"
